From PubChem
This is one part of a sample in which hits are shown more often than they occur.
Tg IFNy HTS = T. gondii growth inhibition with IFN-gamma, primary screen, cell-based; Toxoplasma gondii growth in IFN-gamma-treated host cells; active compounds read low; 3.8% of 69,000 active; activity change, negative = inhibition, % (no concentration beside the values); in the data active means activity change below about -70%, passing the limit was not always enough;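 further: host cells are HeLa cells infected with Toxoplasma gondii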
* = called active by the depositor.

SMILES | Tg IFNy HTS
Cn1ccnc1CN1CCCC2(CCNC2=O)C1 (centres undefined) | -60.8
CCO[C@@H]1CC2CC1CN2Cc1cnn(C)c1 (some centres undefined) | 83.5
COc1ccccc1NC(=O)c1cc2cccnc2n(Cc2ccc(Cl)cc2)c1=O | 34.6
O=C(NCC1CCC2(CCNCC2)O1)C1CC1 (centres undefined) | -65.4
CCO[C@H]1CC[C@@H]2[C@H]1OCCN2Cc1cc(C)on1 | -80.8*
Cc1cccc(OCC(=O)N2CCCN3CCC[C@H]3C2)c1C | 1.7
CCO[C@@H]1CC[C@@H]2[C@H]1OCCN2Cc1cc(C)on1 | -11.5
